Assay results reported in PubChem BioAssay (EPA / NIEHS).
Activity calls are given as the source filed them. Rule for the calls: active = hit-call score of the fitted dose curve at least 0.9, where 1 is the maximum; inactive = score below 0.9.

Columns and labels:
Settings in all cases: mRNA level, 48 h; actives raise or lower the signal
[1] = read-out: Peroxisomal acyl-coenzyme A oxidase 1 (ACOX1) gene, ACOX1 (gene 51); assay: LTEA_HepaRG_ACOX1: Life Technologies and Expression Analysis (LTEA) Assay for Peroxisomal acyl-coenzyme A oxidase 1 (ACOX1) gene using HepaRG (AID 2283467)
Outline: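 Human HepaRG hepatic cultures, 48 h treatment with test chemicals up to 100 uM. ACOX1 expression read by qRT-PCR relative to 0.5% DMSO vehicle.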

[2] = read-out: Alkaline Phosphatase, Placental (ALPP) gene, ALPP (gene 250); assay: LTEA_HepaRG_ALPP: Life Technologies and Expression Analysis (LTEA) Assay for Alkaline Phosphatase, Placental (ALPP) gene using HepaRG (AID 2283468)
Outline: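 HepaRG, 48 h plating then 48 h dosing, serum-free induction medium, 0.5% DMSO. 8 conc, half-log, max 100 uM, duplicates. Endpoint: ALPP transcript by qRT-PCR, housekeeping-normalized; gain or loss fitted vs DMSO.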

[3] = read-out: Bcl-2 (BAD) gene, BAD (gene 572); assay: LTEA_HepaRG_BAD: Life Technologies and Expression Analysis (LTEA) Assay for Bcl-2 (BAD) gene using HepaRG (AID 2283469)
Outline: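 Activity values reflect up- or down-regulation of BAD mRNA in human HepaRG hepatic cells treated 48 h in serum-free medium, with eight-point half-log dosing capped at 100 uM and 0.5% DMSO vehicle.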

[4] = read-out: Bcl-2 (BAX) gene, BAX (gene 581); assay: LTEA_HepaRG_BAX: Life Technologies and Expression Analysis (LTEA) Assay for Bcl-2 (BAX) gene using HepaRG (AID 2283470)
Outline: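 Human HepaRG cells treated in duplicate for 48 h across eight concentrations (max 100 uM, 0.5% DMSO); BAX expression measured by qRT-PCR.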

[5] = read-out: adenosine kinase (ADK) gene, ADK (gene 132); assay: LTEA_HepaRG_ADK: Life Technologies and Expression Analysis (LTEA) Assay for adenosine kinase (ADK) gene using HepaRG (AID 2283471)
Outline: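 Read-out is ADK transcript level measured by qRT-PCR and normalised to three housekeeping genes. Cells are human HepaRG, dosed for 48 h at up to 100 uM in 0.5% DMSO. Gain or loss of signal is fitted against DMSO controls.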

[6] = read-out: Alpha-fetoprotein (AFP) gene, AFP (gene 174); assay: LTEA_HepaRG_AFP: Life Technologies and Expression Analysis (LTEA) Assay for Alpha-fetoprotein (AFP) gene using HepaRG (AID 2283472)
Outline: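 Measures AFP mRNA change in HepaRG after 48 h chemical exposure (8 half-log concentrations, highest 100 uM, 0.5% DMSO). Fold change relative to DMSO, fitted in both directions.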

[7] = read-out: Apolipoprotein A-V (APOA5) gene, APOA5 (gene 116519); assay: LTEA_HepaRG_APOA5: Life Technologies and Expression Analysis (LTEA) Assay for Apolipoprotein A-V (APOA5) gene using HepaRG (AID 2283474)
Outline: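 Readout is APOA5 transcript level by qRT-PCR on Fluidigm dynamic arrays, normalized to three housekeeping genes. HepaRG cultures received chemicals for 48 h at up to 100 uM (half-log steps, 0.5% DMSO), with gain or loss scored relative to DMSO.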

[8] = read-out: Apoptosis regulator Bcl-2 (Homo sapiens) (UniProt P10415); assay: LTEA_HepaRG_BCL2: Life Technologies and Expression Analysis (LTEA) Assay for Bcl-2 gene using HepaRG (AID 2283475);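 note: BCL2 transcript by TaqMan qRT-PCR normalised to ACTB GAPDH and POLR2A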
Outline: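 Each chemical was tested in duplicate on HepaRG cultures held in serum-free induction medium for 48 h, highest concentration 100 uM with half-log dilutions. Transcript levels came from multiplexed qRT-PCR, normalised to housekeeping genes; activity was scored in either direction relative to DMSO.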

Caspase-3 (Homo sapiens) = Caspase-3 (Homo sapiens) (UniProt P42574); assay: LTEA_HepaRG_CASP3: Life Technologies and Expression Analysis (LTEA) Assay for cysteine-aspartic acid protease (CASP3) using HepaRG (AID 2283477)
Outline: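 Read-out is CASP3 mRNA level by TaqMan qRT-PCR in human HepaRG cells after 48 h chemical exposure. Eight half-log concentrations topping at 100 uM were tested in 0.5% DMSO; gain or loss was fitted relative to DMSO.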

[9] = read-out: Cytochrome P450 (CYP24A1), CYP24A1 (gene 1591); assay: LTEA_HepaRG_CYP24A1: Life Technologies and Expression Analysis (LTEA) Assay for Cytochrome P450 (CYP24A1) using HepaRG (AID 2283478)
Outline: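 HepaRG, 48 h chemical exposure, 8-pt half-log CRC from 100 uM, 0.5% DMSO vehicle, duplicates. Endpoint: CYP24A1 mRNA by Fluidigm TaqMan qRT-PCR, normalized ACTB/GAPDH/POLR2A; gain/loss fit vs DMSO.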

[10] = read-out: Cytochrome P450 (CYP1A2), CYP1A2 (gene 1544); assay: LTEA_HepaRG_CYP1A2: Life Technologies and Expression Analysis (LTEA) Assay for Cytochrome P450 (CYP1A2) using HepaRG (AID 2283479)
Outline: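 CYP1A2 transcript induction or loss, quantified by Fluidigm qRT-PCR against three housekeeping genes, was fitted bidirectionally against 0.5% DMSO controls. Human HepaRG cells received eight half-log concentrations from 100 uM over 48 h.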

[11] = read-out: Cytochrome P450 (CYP2B6), CYP2B6 (gene 1555); assay: LTEA_HepaRG_CYP2B6: Life Technologies and Expression Analysis (LTEA) Assay for Cytochrome P450 (CYP2B6) using HepaRG (AID 2283481)
Outline: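 HepaRG cells plated 48 h, switched to serum-free induction medium, then dosed 48 h (8 points, half-log from 100 uM, 0.5% DMSO). RNA isolated; CYP2B6 expression measured by qRT-PCR; gain or loss fitted relative to DMSO.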

[12] = read-out: Cytochrome P450 2C19 (Homo sapiens) (UniProt P33261); assay: LTEA_HepaRG_CYP2C19: Life Technologies and Expression Analysis (LTEA) Assay for CYP2C19 using HepaRG (AID 2283482)
Outline: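 Transcript levels of CYP2C19 were quantified by qRT-PCR after HepaRG cells were treated for 48 hours with test chemicals up to 100 uM (eight half-log concentrations, 0.5% DMSO vehicle). Gain or loss of signal was fitted relative to DMSO.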

CYP2C9 (gene 1559) = assay: LTEA_HepaRG_CYP2C9: Life Technologies and Expression Analysis (LTEA) Assay for CYP2C9 using HepaRG (AID 2283484)
Outline: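 Eight-point concentration-response (highest 100 uM, half-log dilutions) in HepaRG cells for 48 h; CYP2C9 expression by qRT-PCR normalized to ACTB, GAPDH, POLR2A. Bidirectional fit, DMSO baseline.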

CYP2E1 (gene 1571) = assay: LTEA_HepaRG_CYP2E1: Life Technologies and Expression Analysis (LTEA) Assay for CYP2E1 using HepaRG (AID 2283485)
Outline: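 Assay uses 48 h exposure of HepaRG hepatic cells, eight concentrations to 100 uM. Expression of CYP2E1 is quantified by TaqMan qRT-PCR with ACTB, GAPDH and POLR2A normalization; curves fitted in both directions relative to vehicle.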

CYP4A11 (gene 1579) = assay: LTEA_HepaRG_CYP4A11: Life Technologies and Expression Analysis (LTEA) Assay for CYP4A11 using HepaRG (AID 2283486)
Outline: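 HepaRG, 48 h chem exposure, 8 conc (100 uM top, half-log), 0.5% DMSO vehicle; qRT-PCR readout, housekeeping-gene normalized; bidirectional curve fit vs DMSO baseline.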

BCL2L11 (gene 10018) = assay: LTEA_HepaRG_BCL2L11: Life Technologies and Expression Analysis (LTEA) Assay for Bcl-2 (BCL2L11) gene using HepaRG (AID 2283473)
Outline: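 Read-out is BCL2L11 transcript level by qRT-PCR, normalized to three housekeeping genes and fitted bidirectionally against 0.5% DMSO vehicle. HepaRG cells received chemicals for 48 h in serum-free induction medium, 100 uM down in half-log dilutions.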

[13] = read-out: cysteine-aspartic acid protease (CASP8), CASP8 (gene 841); assay: LTEA_HepaRG_CASP8: Life Technologies and Expression Analysis (LTEA) Assay for cysteine-aspartic acid protease (CASP8) using HepaRG (AID 2283480)
Outline: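 Concentration-response in duplicate up to 100 uM (half-log steps, 0.5% DMSO) on differentiated HepaRG cultures for 48 h. Expression change of CASP8 mRNA is determined by TaqMan qRT-PCR with housekeeping-gene normalization.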

CYP2C8 (gene 1558) = assay: LTEA_HepaRG_CYP2C8: Life Technologies and Expression Analysis (LTEA) Assay for CYP2C8 using HepaRG (AID 2283483)
Outline: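 This is a transcriptional endpoint in HepaRG cultures: 48 h exposure, highest concentration 100 uM. CYP2C8 mRNA is quantified by TaqMan qRT-PCR.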

[14] = read-out: Bcl-2 (BID) gene, BID (gene 637); assay: LTEA_HepaRG_BID: Life Technologies and Expression Analysis (LTEA) Assay for Bcl-2 (BID) gene using HepaRG (AID 2283476)
Outline: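 Assay used HepaRG hepatic cells treated 48 h in serum-free medium with half-log dilutions from 100 uM. Endpoint: BID mRNA, qRT-PCR, normalized to ACTB/GAPDH/POLR2A.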

Measured: AC50

Chain of Cytochrome P450 2C19 (Homo sapiens) (P33261 whole entry, looked up): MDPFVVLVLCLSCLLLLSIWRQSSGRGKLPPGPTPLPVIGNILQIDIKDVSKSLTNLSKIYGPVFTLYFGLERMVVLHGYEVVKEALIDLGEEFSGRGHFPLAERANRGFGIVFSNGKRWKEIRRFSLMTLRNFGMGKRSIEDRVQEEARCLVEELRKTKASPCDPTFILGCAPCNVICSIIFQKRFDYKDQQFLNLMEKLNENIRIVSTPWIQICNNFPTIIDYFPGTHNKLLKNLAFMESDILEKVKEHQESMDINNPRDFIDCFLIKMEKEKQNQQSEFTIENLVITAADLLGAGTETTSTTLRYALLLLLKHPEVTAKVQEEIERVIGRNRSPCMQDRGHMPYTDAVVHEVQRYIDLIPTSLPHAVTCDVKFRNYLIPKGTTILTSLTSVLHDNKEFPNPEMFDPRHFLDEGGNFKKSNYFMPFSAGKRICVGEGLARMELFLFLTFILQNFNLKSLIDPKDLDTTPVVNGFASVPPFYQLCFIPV
Chain of Caspase-3 (Homo sapiens) (P42574 whole entry, looked up): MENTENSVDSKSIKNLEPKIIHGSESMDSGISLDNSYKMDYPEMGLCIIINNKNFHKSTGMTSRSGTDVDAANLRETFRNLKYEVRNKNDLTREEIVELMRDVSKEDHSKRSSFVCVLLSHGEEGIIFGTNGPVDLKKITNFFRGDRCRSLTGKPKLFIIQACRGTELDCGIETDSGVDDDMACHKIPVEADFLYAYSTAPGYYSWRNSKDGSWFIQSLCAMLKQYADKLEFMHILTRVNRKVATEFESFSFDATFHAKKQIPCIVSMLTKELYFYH
Chain of Apoptosis regulator Bcl-2 (Homo sapiens) (P10415 whole entry, looked up): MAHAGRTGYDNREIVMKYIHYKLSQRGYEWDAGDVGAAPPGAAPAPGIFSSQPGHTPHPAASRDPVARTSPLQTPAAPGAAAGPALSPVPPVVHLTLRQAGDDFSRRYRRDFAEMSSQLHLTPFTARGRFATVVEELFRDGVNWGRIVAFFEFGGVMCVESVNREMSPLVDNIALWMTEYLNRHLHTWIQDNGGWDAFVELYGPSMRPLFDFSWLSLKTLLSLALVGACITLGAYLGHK

ClC1=C(Cl)[C@]2(Cl)[C@@H]3[C@@H]4C[C@@H]([C@H]5O[C@@H]45)[C@@H]3[C@@]1(Cl)C2(Cl)Cl
inactive: [2] | [3] | [4] | [7] | [9] | [10] | CYP2C9 (gene 1559)
active: [1] 0.0311 µM | [5] 0.0386 µM | [6] 0.0145 µM | [8] 50 µM | Caspase-3 (Homo sapiens) 0.0261 µM | [11] 1.58 µM | [12] 12.3 µM | CYP2E1 (gene 1571) 22.4 µM | CYP4A11 (gene 1579) 31.5 µM

C=CC(=O)NCNC(=O)C=C
active: CYP2E1 (gene 1571) 50 µM
inactive: [1] | [2] | [3] | [4] | [5] | BCL2L11 (gene 10018) | [7] | [8] | Caspase-3 (Homo sapiens) | [9] | [10] | [13] | [11] | [12] | CYP2C8 (gene 1558) | CYP2C9 (gene 1559) | CYP4A11 (gene 1579)

CCOCCOC(C)=O
inactive: [1] | [2] | [3] | [4] | [5] | [6] | [7] | [8] | [14] | Caspase-3 (Homo sapiens) | [9] | [10] | [12] | CYP2C8 (gene 1558) | CYP2C9 (gene 1559) | CYP2E1 (gene 1571) | CYP4A11 (gene 1579)
active: [11] 20.3 µM
